Laboratory results published in PubChem BioAssay.
The source made the active and inactive calls.

Columns and labels:
[1] = test system: Wnt5a (protein binding on small-molecule microarray); assay: Wnt5a binders on small-molecule microarray, primary screen, biophysical, 635/667 nm fluorescence (AID 1142); details: 635 nm fluorescence, higher = more signal;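 note: fluorescence read at 667 nm with signal to noise per printed feature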
[2] = cell viability in Huh7 cells, primary screen, cytotoxicity control for HCV replication inhibitor project, CellTiter-Glo luminescence, basal, 48 h (AID 1143); details: Huh7 HCV replicon, higher = more signal, called active from +8 up or from −8 down;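 note: Huh7 hepatoma cells carrying a hepatitis C replication reporter with no stimulus; test concentration not given here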
[3] = CREB reporter modulators without forskolin, primary screen, cell-based, PC12, CRE-LacZ reporter, unstimulated (AID 1145); details: no forskolin, luminescence, 4.5 h, higher = more signal, called active from +8 up or from −8 down
[4] = CREB reporter modulators under forskolin, primary screen, cell-based, PC12, CRE-LacZ reporter, forskolin-stimulated (AID 1146); details: luminescence, 4.5 h, higher = more signal, called active from +8 up or from −8 down;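 note: PC12 cells with 6xCRE LacZ reporter stimulated by forskolin 10 µM; beta-galactosidase reporter signal reflecting CREB driven transcription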
[5] = biological target: Streptavidin (Streptomyces avidinii) (UniProt P22629); assay: streptavidin binders on small-molecule microarray, primary screen, artefact control for SMM compound annotation, biophysical, 635/667 nm fluorescence (AID 1147); details: streptavidin binding, higher = more signal;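 note: signal reflects streptavidin binding to arrayed compounds as a control protein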
Chain of Streptavidin (Streptomyces avidinii) (P22629 whole entry, looked up): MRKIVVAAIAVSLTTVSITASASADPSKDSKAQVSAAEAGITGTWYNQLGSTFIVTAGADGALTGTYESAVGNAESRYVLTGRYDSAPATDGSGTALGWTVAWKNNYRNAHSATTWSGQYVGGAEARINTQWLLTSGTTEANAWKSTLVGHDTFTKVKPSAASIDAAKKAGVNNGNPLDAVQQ

[6] = small-molecule binders of probe aInhba, primary screen, biochemical, small-molecule microarray, 635/667 nm fluorescence (AID 1148); details: higher = more signal;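 note: score merges 667nm spot fluorescence with signal-to-noise for antibody binding to printed compounds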
Torsin-1A (Homo sapiens) [7] = biological target: Torsin-1A (Homo sapiens) (UniProt O14656); assay: torsin A binders from cell lysate, primary screen, small-molecule microarray, wild-type, 635/667 nm (AID 1149); details: COS7 hTOR1A-WT lysate, 635 nm fluorescence, higher = more signal
Chain of Torsin-1A (Homo sapiens) (O14656 whole entry, looked up): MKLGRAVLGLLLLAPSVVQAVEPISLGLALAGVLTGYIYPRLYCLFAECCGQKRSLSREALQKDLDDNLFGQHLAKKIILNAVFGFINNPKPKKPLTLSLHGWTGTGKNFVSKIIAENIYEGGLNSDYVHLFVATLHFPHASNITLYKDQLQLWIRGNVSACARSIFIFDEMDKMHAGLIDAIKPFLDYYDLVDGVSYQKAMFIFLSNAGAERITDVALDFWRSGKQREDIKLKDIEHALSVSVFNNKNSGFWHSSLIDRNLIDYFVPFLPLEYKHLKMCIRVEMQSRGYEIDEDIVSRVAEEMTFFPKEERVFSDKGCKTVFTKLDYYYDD

Torsin-1A (Homo sapiens) [8] = biological target: Torsin-1A (Homo sapiens) (UniProt O14656); assay: small-molecule binders of mutant TOR1A in lysate, primary screen, cell lysate, small-molecule microarray, COS7 lysate, 635/667 nm fluorescence (AID 1150); details: COS7 hTOR1A mutant lysate, 635 nm fluorescence, higher = more signal;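 note: score pools 667 nm emission and signal to noise measuring lysate protein binding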
[9] = test system: Sonic hedgehog protein (Shh); assay: small-molecule binders of Shh protein, primary screen, biochemical, small-molecule microarray, 635/667 nm fluorescence (AID 1151); details: small-molecule microarray binding, 635 nm fluorescence; higher = more signal;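 note: Shh protein binding to compounds spotted on small-molecule microarray slides; score combines spot fluorescence intensity with signal-to-noise across triplicate slides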
[10] = E. coli DRC41 culture turbidity changes, primary screen, E. coli filamentation inducer project, strain DRC41, OD650, 48 h (AID 1152);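 note: E. coli MC1000 strain DRC41 lacking acrAB efflux pump and sulA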; details: E. coli DRC41 (acrAB sulA), higher = more signal, called active from +8 up or from −8 down
[11] = small-molecule binders of probe aLefty1, primary screen, biochemical, small-molecule microarray, 635/667 nm fluorescence (AID 1153); details: higher = more signal;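 note: score merges spot fluorescence with signal-to-noise ratio from the scanned slide images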
[12] = PSAC antagonists in infected red cells, primary screen, cell-based, P. falciparum Indochina, OD700, 1 h (AID 1154); details: P. falciparum Indochina infected RBC osmotic lysis, higher = more signal, called active from +8 up or from −8 down
[13] = PSAC antagonists in infected red cells, primary screen, cell-based, P. falciparum Indochina, OD700, 2 h (AID 1155);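 note: lysis reports solute entry through the parasite surface anion channel PSAC; channel blockers reduce lysis of infected cells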; details: P. falciparum Indochina infected erythrocytes, osmotic lysis OD700; higher = more signal, called active from +8 up or from −8 down
[14] = osmotic lysis modulators in infected erythrocytes, primary screen, PSAC antagonist project, cell-based, P. falciparum Indochina, OD700, 3 h (AID 1156); details: higher = more signal, called active from +8 up or from −8 down
[15] = PSAC antagonists in infected red cells, primary screen, cell-based, P. falciparum Indochina, OD700, 18 h (AID 1157); details: P. falciparum Indochina infected erythrocytes, osmotic lysis OD700, 18 h; higher = more signal, called active from +8 up or from −8 down
[16] = modulators of S6 phosphorylation in cells, primary screen, cell-based, A549, cytoblot, luminescence, serum-stimulated (AID 1158); details: A549 phospho-S6 cytoblot, 5 h, higher = more signal;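 note: serum-stimulated A549 lung adenocarcinoma cells; signal is phosphorylated S6 detected by cytoblot immunostaining with HRP secondary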
[17] = biological target: NADPH oxidase 2 (Homo sapiens) (UniProt P04839); assay: NOX2-dependent H2O2 signal modulators, primary screen, NOX inhibitor project, cell-based, HEK293-NOX2, PMA-stimulated, Amplex Red fluorescence (AID 1159); details: 45 min, higher = more signal, called active from +8 up or from −8 down; note: test concentration not given here
Chain of NADPH oxidase 2 (Homo sapiens) (P04839 whole entry, looked up): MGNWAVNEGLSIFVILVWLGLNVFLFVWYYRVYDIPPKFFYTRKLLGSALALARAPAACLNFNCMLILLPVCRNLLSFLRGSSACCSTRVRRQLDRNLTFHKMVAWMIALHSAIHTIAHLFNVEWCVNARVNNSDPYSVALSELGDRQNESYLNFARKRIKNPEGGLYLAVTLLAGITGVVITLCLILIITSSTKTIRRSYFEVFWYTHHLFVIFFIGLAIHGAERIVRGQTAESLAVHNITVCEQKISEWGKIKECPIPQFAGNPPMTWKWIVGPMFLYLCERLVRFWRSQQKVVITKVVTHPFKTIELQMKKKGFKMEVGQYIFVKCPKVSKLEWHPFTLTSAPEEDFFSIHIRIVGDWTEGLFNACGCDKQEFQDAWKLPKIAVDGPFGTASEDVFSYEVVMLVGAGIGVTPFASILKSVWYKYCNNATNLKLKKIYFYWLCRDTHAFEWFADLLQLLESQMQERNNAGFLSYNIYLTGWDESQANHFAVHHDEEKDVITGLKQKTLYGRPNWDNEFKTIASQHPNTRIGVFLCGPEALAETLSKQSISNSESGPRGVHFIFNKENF

[18] = biological target: NADPH oxidase 4 (Homo sapiens) (UniProt Q9NPH5); assay: NOX4-dependent H2O2 signal modulators, primary screen, NOX inhibitor project, cell-based, HEK293-NOX4, tetracycline-induced, Amplex Red fluorescence (AID 1160); details: 45 min, higher = more signal, called active from +8 up or from −8 down
Chain of NADPH oxidase 4 (Homo sapiens) (Q9NPH5 whole entry, looked up): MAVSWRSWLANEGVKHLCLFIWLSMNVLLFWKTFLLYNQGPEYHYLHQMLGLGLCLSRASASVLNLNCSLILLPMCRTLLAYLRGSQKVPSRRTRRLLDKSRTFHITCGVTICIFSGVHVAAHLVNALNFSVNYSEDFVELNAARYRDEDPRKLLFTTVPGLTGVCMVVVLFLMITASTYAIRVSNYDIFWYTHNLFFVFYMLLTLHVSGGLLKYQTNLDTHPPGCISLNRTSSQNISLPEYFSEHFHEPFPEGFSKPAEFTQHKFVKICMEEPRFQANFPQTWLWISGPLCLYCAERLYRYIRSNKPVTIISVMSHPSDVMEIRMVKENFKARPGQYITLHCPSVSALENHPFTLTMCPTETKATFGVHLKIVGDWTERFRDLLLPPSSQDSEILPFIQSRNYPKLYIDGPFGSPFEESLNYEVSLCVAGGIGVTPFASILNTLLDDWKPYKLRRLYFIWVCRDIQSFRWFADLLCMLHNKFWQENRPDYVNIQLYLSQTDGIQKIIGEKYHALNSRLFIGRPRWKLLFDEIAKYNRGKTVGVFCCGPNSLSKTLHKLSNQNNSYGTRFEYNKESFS

[19] = biological target: NADPH oxidase 5 (Homo sapiens) (UniProt Q96PH1); assay: NOX5-dependent H2O2 signal modulators, primary screen, NOX inhibitor project, cell-based, HEK293-NOX5, Amplex Red fluorescence (AID 1161); details: HEK293-NOX5, ionomycin, 45 min, higher = more signal
Chain of NADPH oxidase 5 (Homo sapiens) (Q96PH1 whole entry, looked up): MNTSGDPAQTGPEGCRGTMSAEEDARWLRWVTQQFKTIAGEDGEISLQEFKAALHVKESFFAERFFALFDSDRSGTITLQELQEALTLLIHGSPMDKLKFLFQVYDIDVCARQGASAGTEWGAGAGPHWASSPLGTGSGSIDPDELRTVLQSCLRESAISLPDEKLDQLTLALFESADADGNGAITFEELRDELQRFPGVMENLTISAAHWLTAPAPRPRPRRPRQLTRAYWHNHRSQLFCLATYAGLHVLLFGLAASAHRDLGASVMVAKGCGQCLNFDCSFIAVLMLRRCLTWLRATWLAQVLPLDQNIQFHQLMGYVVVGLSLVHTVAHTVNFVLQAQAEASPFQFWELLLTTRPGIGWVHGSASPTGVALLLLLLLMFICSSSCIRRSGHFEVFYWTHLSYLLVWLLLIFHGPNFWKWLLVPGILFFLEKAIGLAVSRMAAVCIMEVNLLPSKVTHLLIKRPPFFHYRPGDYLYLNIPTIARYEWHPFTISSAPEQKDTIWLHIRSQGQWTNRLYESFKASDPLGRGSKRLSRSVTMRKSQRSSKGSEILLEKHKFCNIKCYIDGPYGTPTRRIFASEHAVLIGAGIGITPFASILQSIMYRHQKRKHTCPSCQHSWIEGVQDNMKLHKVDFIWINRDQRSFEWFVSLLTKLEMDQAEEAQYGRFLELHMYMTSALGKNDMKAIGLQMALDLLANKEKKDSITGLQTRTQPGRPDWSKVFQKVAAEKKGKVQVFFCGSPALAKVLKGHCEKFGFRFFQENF

[20] = A549 cell viability effects, profiling panel, calcein-AM fluorescence, 48 h, basal (AID 1162); details: higher = more signal; note: test concentration not given here

Row | Structure (SMILES) | composite z-score [1] | z-score [2] | z-score [3] | z-score [4] | composite z-score [5] | composite z-score [6] | composite z-score (Torsin-1A (Homo sapiens) [7]) | composite z-score (Torsin-1A (Homo sapiens) [8]) | composite z-score [9] | z-score [10] | composite z-score [11] | z-score [12] | z-score [13] | z-score [14] | z-score [15] | z-score [16] | z-score [17] | z-score [18] | z-score [19] | z-score [20]
1 | CC(CO)N1C(=O)[C@@H]2C3C(=O)OCCC/C=C\[C@H]3OC23C=CCN(Cc2ccccc2)C(=O)[C@@H]13 (stereo not given in full) | -0.146 | -0.182 (inactive) | -0.753 (inactive) | -0.954 (inactive) | -1.03 | -0.31 | -0.462 | -0.276 | 0.194 | 2.52 (inactive) | -0.24 | 0.38 (inactive) | -0.999 (inactive) | -0.513 (inactive) | -0.899 (inactive) | 0.467 | 0.456 (inactive) | -0.322 (inactive) | 1.36 | 1.59
2 | O=C(N1CCCCC1)[C@@]1(Cc2ccccc2)N=C(c2ccc(OCCCO)cc2)O[C@H]1c1ccccc1 | 0.578 | -5.07 (inactive) | 0.414 (inactive) | -1.06 (inactive) | 1.13 | 0.749 | 0.599 | 1.42 | -0.401 | 0.696 (inactive) | 1.17 | 14.3 (active) | 2.37 (inactive) | 2.82 (inactive) | -0.657 (inactive) | 0.845 | -2.63 (inactive) | 0.489 (inactive) | -0.326 | -1.51
3 | Cc1ccc(N2C(=O)c3ccccc3[C@](C)(C(=O)NC3CC3)[C@@H]2c2ccc(CO)cc2)nc1 | 0.119 | 0.0401 (inactive) | -0.619 (inactive) | -0.732 (inactive) | -0.468 | 0.0053 | 0.141 | 1.06 | 0.496 | 1.3 (inactive) | -0.0162 | 0.262 (inactive) | -0.236 (inactive) | 0.151 (inactive) | -0.0411 (inactive) | 0.199 | -0.712 (inactive) | 0.504 (inactive) | 0.398 | 0.434
4 | Cc1ccc(S[C@]2(C(=O)NCCN3CCOCC3)CC(=O)N(Cc3cc(C(F)(F)F)cc(C(F)(F)F)c3)[C@@H]2c2ccc(CO)cc2)cc1 | 0.322 | -2.39 (inactive) | -0.464 (inactive) | -1.7 (inactive) | -0.721 | -0.0371 | -0.847 | -0.521 | -0.105 | 2.85 (inactive) | -0.0576 | 1.69 (inactive) | -0.152 (inactive) | -0.468 (inactive) | -1.39 (inactive) | 2.65 | 0.538 (inactive) | 0.706 (inactive) | 0.754 | 0.422
5 | C=C(COC)/C(=C/C[C@H](OC(C)=O)c1cccc(OCCO)c1)c1cc(C(=O)OC)ccc1OC | 0.44 | -8.11 (active) | 11.5 (active) | -0.4 (inactive) | -0.356 | -0.018 | 1.34 | 1.22 | 1.72 | 1.59 (inactive) | -0.101 | 10.1 (active) | 1.78 (inactive) | -2.63 (inactive) | -0.0354 (inactive) | 1.44 | -1.94 (inactive) | 0.00567 (inactive) | -3.06 | -0.344
6 | Cc1ccc(N2C(=O)c3ccccc3[C@](C)(C(=O)NCC(F)(F)F)[C@@H]2c2ccc(CO)cc2)nc1 | -0.318 | -1.01 (inactive) | 0.234 (inactive) | -1.31 (inactive) | -0.763 | -0.179 | -1.08 | -0.727 | -1.46 | 1.49 (inactive) | -0.147 | 0.57 (inactive) | 0.253 (inactive) | -0.317 (inactive) | 0.127 (inactive) | 0.654 | -0.103 (inactive) | -1.56 (inactive) | 1.22 | 0.708
7 | CC(C)(C)OC(=O)CC[C@@]12N=C(c3ccc(OCCCO)cc3)O[C@@H]1c1ccccc1CN(Cc1ccccc1)C2=O | 0.822 | -4.74 (inactive) | 0.344 (inactive) | -2.32 (inactive) | 0.197 | 0.0756 | 0.161 | -0.0105 | 1.04 | 0.71 (inactive) | 0.33 | 28 (active) | 25.8 (active) | 2.02 (inactive) | 2.14 (inactive) | 0.302 | 0.622 (inactive) | -0.441 (inactive) | -1.44 | -0.633
8 | CCN(CC)c1ccc(N2CC=CC34O[C@@H]5C=CCOC(=O)[C@@H]5[C@H]3C(=O)N(C(CO)C(C)C)[C@@H]4C2=O)cc1 (stereo not given in full) | -0.191 | -0.524 (inactive) | 0.471 (inactive) | 0.6 (inactive) | -0.258 | -0.391 | -0.156 | -0.701 | 0.0806 | 1.38 (inactive) | 0.189 | -0.185 (inactive) | -0.262 (inactive) | 1.21 (inactive) | 0.135 (inactive) | -0.369 | 0.787 (inactive) | 0.196 (inactive) | 1.23 | -0.0755
9 | C=C(COC)C(=O)CC[C@H](OC(=O)c1ccccc1-c1ccccc1C(=O)O)c1ccccc1OCCO | 0.032 | -0.828 (inactive) | 0.844 (inactive) | 0.122 (inactive) | 0.0456 | -0.0021 | 0.241 | -0.063 | 1.2 | 0.832 (inactive) | -0.196 | 4.88 (inactive) | 0.673 (inactive) | 2.51 (inactive) | 0.65 (inactive) | -0.541 | 2.1 (inactive) | 0.0678 (inactive) | -1.57 | 0.341
